# Laboratory results: PubChem BioAssay (NCI)
# This is part of a sample that, as a whole, favours compounds with a hit. Of some 79,000 tested, about 15% had one in any assay. A number with no mark means an inactive call. Calls of active or inactive are those of the source. Cut-off read from the data, not from the text of the source: active = growth inhibition above about 70%; inactive = the rest.
# Assay: NCI Yeast Anticancer Drug Screen. Data for the rad50 strain (AID 155);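 note: 0% = growth of vehicle-only cultures of the same strain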
# Conditions: S. cerevisiae rad50 strain growth inhibition; at 33.0 µM; active compounds read high
# In short: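 Yeast carrying a defined DNA repair defect were exposed to test compounds, and growth was compared with vehicle-treated controls to give percent inhibition.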
row,SMILES,growth inhibition
1,CCN(CC)CC[n+]1ccc2c(C)c3[nH]c4ccc(O)cc4c3c(C)c2c1,89% (active)
2,O=[n+]1c2ccc(Cl)cc2n([O-])c2ccc(Cl)cc21,61%
3,CCOP(=O)(OCC)C(Cc1ccccc1)N=C(c1ccccc1)c1ccccc1 (stereo not drawn),96% (active)
4,CC[C@@]1(O)C(=O)OCc2c1cc1n(c2=O)Cc2cc3c(N)cccc3nc2-1,86% (active)
5,COC1C=COC2(C)Oc3c(C)c(O)c4c(c3C2=O)/C(=N/C2CCC(O)OC2C)C=C(NC(=O)/C(C)=C\C(=O)C2CC2C(O)C(C)C(O)C(C)C(OC(C)=O)C1C)C4=O (stereo not drawn),10%
6,COc1cc2c(c(OC)c1OC)-c1c(cc3c(c1OC)OCO3)CC(C)C(C)(O)C2OC(=O)c1ccccc1 (stereo not drawn),-17%
7,O=c1ssc2ncccc12,97% (active)
8,O=C1C2C(C(=O)N1c1ccc(OCc3ccccc3)cc1)C1c3ccccc3C2C2CCCCN21 (stereo not drawn),41%
9,COc1ccc(-c2cn(-c3ccc(I)cc3)c3ncnc(N)c23)cc1,1%
10,CCOC(=O)C(NC(=O)c1ccccc1)(N1CCN(c2cc3c(cc2F)c(=O)c(C(=O)O)cn3C2CC2)CC1)C(F)(F)F (stereo not drawn),47%
11,C/C(=N\O)C1CC2C=C(C#N)C1N(Cc1ccccc1)C2 (stereo not drawn),0%
12,CC/C(=C(\c1ccccc1)c1ccc(OCCN(C)C)cc1)c1ccccc1,98% (active)
13,COc1ccccc1N=NC(C(=O)c1ccccc1)C(=O)c1ccccc1,96% (active)
14,CC(O)C(O)C(O)C(/C=N\Nc1ccccc1)=N/Nc1ccccc1 (stereo not drawn),63%
15,COc1ccc(/C=C2\SC(=S)N(/C=C/c3nc4ccccc4[nH]c3=O)C2=O)cc1OC,61%
16,N#CN=Nc1cc(Cl)c(N=NC#N)cc1Cl,3%
17,Cc1ccc(S(=O)(=O)Oc2cc(Cl)c(Cl)cc2Cl)cc1,3%
18,c1ccc2c(c1)Oc1cccc3cccc-2c13,23%
19,O=C(c1ccc(Cl)cc1Cl)C(Cl)Cl,79% (active)
20,CC(C)C1=CCC2C(=C1)CCC1C(C)(C(=O)O)CCCC21C (stereo not drawn) (tested in a mixture with another compound),41%

row,SMILES,growth inhibition
1,COc1cc(/C=C2\CCc3ccccc3C2=O)cc(OC)c1OC,26%
2,CC(=O)[O][Bi]([c]1ccccc1)[c]1ccccc1,95% (active)
3,S=C(N/N=C/c1ccccn1)Nc1ccc(Cl)cc1,19%
4,COc1cc(CC2CC(c3ccc4c(c3)OCO4)OC2=O)cc(OC)c1OC (stereo not drawn),8%
5,CNC1C(OC2C(OC3C(O)C(O)C(N=C(N)N)C(O)C3N=C(N)N)OC(C)C2(O)CO)OC(CO)C(O)C1O (stereo not drawn),31%
6,NNC(=O)CCc1ccc2ccc3ccccc3c2c1,7%
7,Oc1ccc2ccccc2c1C(c1ccc(Cl)cc1)c1c(O)ccc2ccccc12,55%
8,CCCCN(CCCC)CCSc1ccc(Cl)cc1,28%
9,CCC(C)COC(=O)c1ccc(N=Cc2ccc(C=Nc3ccc(C(=O)OCC(C)CC)cc3)cc2)cc1 (stereo not drawn),3%
10,CC1(C)C(=O)OC(n2cc(F)c(=O)[nH]c2=O)C1=O (stereo not drawn),17%
11,O=[N+]([O-])CC(SCc1ccccc1)c1ccc2c(c1)OCO2 (stereo not drawn),98% (active)
12,COc1cc2c(cc1[N+](=O)[O-])C(=O)C(Br)(Br)CCC2,99% (active)
13,OCC1OC(OCC(O)C(O)C(O)C(/C=N/Nc2ccccc2)=N/Nc2ccccc2)C(O)C(O)C1O (stereo not drawn),32%
14,COc1ccc(N=C2C(=O)Nc3ccc(Br)cc32)cc1,-11%
15,Cn1c(=O)c2ccccc2c2ccccc21,91% (active)
16,CC[n+]1ccc2c(C)c3[nH]c4ccc(O)cc4c3c(C)c2c1,86% (active)
17,CC(=O)ON1C(=O)c2cccc3cccc(c23)C1=O,97% (active)
18,COc1ccc2ccc3ccccc3c2c1C=O,6%
19,OC1CCCc2c1cc1ccc3cccc4ccc2c1c34 (stereo not drawn),95% (active)

# Same assay, conditions: S. cerevisiae rad50 strain growth inhibition; at 50.0 µM (retest, dose inferred, filed as 5.0); active compounds read high
row,SMILES,growth inhibition
1,CCN(CC)CC[n+]1ccc2c(C)c3[nH]c4ccc(O)cc4c3c(C)c2c1,87% (active)
2,O=[n+]1c2ccc(Cl)cc2n([O-])c2ccc(Cl)cc21,47%
3,CCOP(=O)(OCC)C(Cc1ccccc1)N=C(c1ccccc1)c1ccccc1 (stereo not drawn),7%
4,CC[C@@]1(O)C(=O)OCc2c1cc1n(c2=O)Cc2cc3c(N)cccc3nc2-1,84% (active)
5,COC1C=COC2(C)Oc3c(C)c(O)c4c(c3C2=O)/C(=N/C2CCC(O)OC2C)C=C(NC(=O)/C(C)=C\C(=O)C2CC2C(O)C(C)C(O)C(C)C(OC(C)=O)C1C)C4=O (stereo not drawn),37%
6,COc1cc2c(c(OC)c1OC)-c1c(cc3c(c1OC)OCO3)CC(C)C(C)(O)C2OC(=O)c1ccccc1 (stereo not drawn),40%
7,O=c1ssc2ncccc12,99% (active)
8,O=C1C2C(C(=O)N1c1ccc(OCc3ccccc3)cc1)C1c3ccccc3C2C2CCCCN21 (stereo not drawn),50%
9,COc1ccc(-c2cn(-c3ccc(I)cc3)c3ncnc(N)c23)cc1,69%
10,CCOC(=O)C(NC(=O)c1ccccc1)(N1CCN(c2cc3c(cc2F)c(=O)c(C(=O)O)cn3C2CC2)CC1)C(F)(F)F (stereo not drawn),76% (active)
11,C/C(=N\O)C1CC2C=C(C#N)C1N(Cc1ccccc1)C2 (stereo not drawn),-1%
12,CC/C(=C(\c1ccccc1)c1ccc(OCCN(C)C)cc1)c1ccccc1,99% (active)
13,COc1ccccc1N=NC(C(=O)c1ccccc1)C(=O)c1ccccc1,96% (active)
14,CC(O)C(O)C(O)C(/C=N\Nc1ccccc1)=N/Nc1ccccc1 (stereo not drawn),51%
15,COc1ccc(/C=C2\SC(=S)N(/C=C/c3nc4ccccc4[nH]c3=O)C2=O)cc1OC,46%
16,N#CN=Nc1cc(Cl)c(N=NC#N)cc1Cl,64%
17,Cc1ccc(S(=O)(=O)Oc2cc(Cl)c(Cl)cc2Cl)cc1,7%
18,c1ccc2c(c1)Oc1cccc3cccc-2c13,98% (active)
19,O=C(c1ccc(Cl)cc1Cl)C(Cl)Cl,84% (active)
20,CC(C)C1=CCC2C(=C1)CCC1C(C)(C(=O)O)CCCC21C (stereo not drawn) (tested in a mixture with another compound),98% (active)

row,SMILES,growth inhibition
1,COc1cc(/C=C2\CCc3ccccc3C2=O)cc(OC)c1OC,6%
2,CC(=O)[O][Bi]([c]1ccccc1)[c]1ccccc1,94% (active)
3,S=C(N/N=C/c1ccccn1)Nc1ccc(Cl)cc1,95% (active)
4,COc1cc(CC2CC(c3ccc4c(c3)OCO4)OC2=O)cc(OC)c1OC (stereo not drawn),12%
5,CNC1C(OC2C(OC3C(O)C(O)C(N=C(N)N)C(O)C3N=C(N)N)OC(C)C2(O)CO)OC(CO)C(O)C1O (stereo not drawn),-6%
6,NNC(=O)CCc1ccc2ccc3ccccc3c2c1,7%
7,Oc1ccc2ccccc2c1C(c1ccc(Cl)cc1)c1c(O)ccc2ccccc12,99% (active)
8,CCCCN(CCCC)CCSc1ccc(Cl)cc1,18%
9,CCC(C)COC(=O)c1ccc(N=Cc2ccc(C=Nc3ccc(C(=O)OCC(C)CC)cc3)cc2)cc1 (stereo not drawn),96% (active)
10,CC1(C)C(=O)OC(n2cc(F)c(=O)[nH]c2=O)C1=O (stereo not drawn),74% (active)
11,O=[N+]([O-])CC(SCc1ccccc1)c1ccc2c(c1)OCO2 (stereo not drawn),97% (active)
12,COc1cc2c(cc1[N+](=O)[O-])C(=O)C(Br)(Br)CCC2,98% (active)
13,OCC1OC(OCC(O)C(O)C(O)C(/C=N/Nc2ccccc2)=N/Nc2ccccc2)C(O)C(O)C1O (stereo not drawn),22%
14,COc1ccc(N=C2C(=O)Nc3ccc(Br)cc32)cc1,61%
15,Cn1c(=O)c2ccccc2c2ccccc21,84% (active)
16,CC[n+]1ccc2c(C)c3[nH]c4ccc(O)cc4c3c(C)c2c1,92% (active)
17,CC(=O)ON1C(=O)c2cccc3cccc(c23)C1=O,96% (active)
18,COc1ccc2ccc3ccccc3c2c1C=O,64%
19,OC1CCCc2c1cc1ccc3cccc4ccc2c1c34 (stereo not drawn),92% (active)
